Screening results (PubChem)
JMJD2C inh – inhibitors of GASC-1 histone demethylase, primary screen, biochemical, fluorescence, DELFIA europium | inhibition, % at 2.35 µM | AID 2099, 2009 | GST-JMJD2C(1-420) H3K9me3 demethylation | 330,000 compounds, 0.069% hits;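 active = more than half of a compound's replicate wells show inhibition beyond 50%, single wells judged on their own value; inconclusive = some, but no more than half, of replicates pass 50% inhibition; inactive = no replicate passes 50% inhibition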;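 note: signal counts dimethyl H3K9 product captured on neutravidin plate; 0% = median of DMSO wells and 100% = 0.3 times that DMSO median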
VLA-4 inh – inhibition in human VLA-4 binding assay, primary screen, VLA-4 allosteric modulator project, MLPCN library, flow cytometry, VLA-4 expressing cells | Integrin alpha-4 (Homo sapiens), P13612 | inhibition, % (about 7 µM as worked out from the volumes in the protocol) | ligand binding flow cytometry | AID 2557, 2010 | 330,000 compounds, 0.2% hits; in the data active = inhibition above about 50%
V-ATPase pHluor – regulators of yeast V-ATPase proton pumping, primary screen, pHLuorin cytosolic pH fluorescence; S. cerevisiae; response, % at 10 µM; 350,000 compounds, 0.37% hits; in the data active = response mostly above about 7.3%, no sharp cut-off; inactive = mostly below about 5.4%; note: actives read high
m5-HT2A agonist – mouse Htr2a agonists via beta-arrestin recruitment, primary screen, cell-based, luminescence; CHO-K1 mHTR2A beta-arrestin complementation; percent of 30 µM serotonin response; activation, % at 7.6 µM; 360,000 compounds, 0.66% hits; AID 624169, 2012;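 active = activation above a run cutoff, the mean activation of all tested compounds plus 3 SD, cut at about 14% in these data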;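 note: 0% = plate median of compound wells and 100% = 30 µM serotonin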
MEX-5 binding – MEX-5 zinc finger RNA-binding disruptors – biochemical, C. elegans, fluorescence polarization, MLPCN library, primary screen; MEX-5/FITC-TCR2 RNA binding; hits give low values; activity score (negative = inhibition of binding), % at 10 µM; 300,000 compounds, 0.38% hits; AID 1832, 2009;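 active = inhibition past about -25% in most replicates, and total fluorescence under double the plate's negative control median, limit read from the data; inconclusive = replicates evenly split on the limit, or fluorescence at least double controls; inactive = too little inhibition in most replicates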;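 note: 0% = DMSO and -100% = 5 µM competing unlabeled TCR2 RNA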
Target sequence (Q9XUB2 whole entry, looked up): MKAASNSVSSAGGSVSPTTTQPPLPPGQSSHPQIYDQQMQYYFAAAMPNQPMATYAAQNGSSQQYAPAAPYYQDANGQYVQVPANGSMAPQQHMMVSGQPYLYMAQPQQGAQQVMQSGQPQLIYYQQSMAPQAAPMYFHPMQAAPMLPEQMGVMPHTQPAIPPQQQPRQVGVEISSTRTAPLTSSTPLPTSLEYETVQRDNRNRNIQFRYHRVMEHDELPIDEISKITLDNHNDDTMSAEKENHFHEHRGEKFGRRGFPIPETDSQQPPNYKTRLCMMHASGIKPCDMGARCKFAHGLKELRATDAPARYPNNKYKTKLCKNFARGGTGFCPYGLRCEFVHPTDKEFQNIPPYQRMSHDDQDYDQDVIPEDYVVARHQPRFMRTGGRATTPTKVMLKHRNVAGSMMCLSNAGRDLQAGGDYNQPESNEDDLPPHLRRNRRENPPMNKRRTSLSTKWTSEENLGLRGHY
Granule exo inh – LAMP-1 surface exposure blockers, TALL-104 cells – cell-based, flow cytometry, MLPCN library, primary screen; TALL-104 LAMP-1 surface exposure; cells stimulated with thapsigargin and PMA; inhibition, % at 10 µM; 360,000 compounds, 0.66% hits;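 active = inhibition above about 55%, limit read from the data; inconclusive = no clear call, values can overlap the other calls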
An asterisk follows results filed as active; ? = inconclusive; / = no result shown. Shown are actives, neighbours in structure and some others; about 2.2% of the full set was active somewhere.

SMILES	JMJD2C inh	VLA-4 inh	V-ATPase pHluor	m5-HT2A agonist	MEX-5 binding	Granule exo inh
Cc1ccc2sc(NNC(=O)c3cc(=O)c4ccccc4o3)nc2c1C	-2	-30	4	-1	-64*	11
CCN1C(=O)c2cccc3c(S(=O)(=O)N4CCNCC4)ccc1c23	-2	-4	-56	0	/	-3
Cn1c(=O)cc(OCC(=O)NCCCN2CCN(c3ccccc3F)CC2)c2ccccc21	4	16	-1	25*	-1	0
CCN(CC)CCNC(=O)c1cc2c(-c3ccc(Cl)cc3)nn(C)c2s1	17	24	-3	-12	0	11
COc1ccc(C(=O)Nc2c(O)ccc3ccccc23)cc1	-41	-6	-2	-3	-2	7
CC(=O)Nc1ccc2ccccc2c1[N+](=O)[O-]	/	/	0	0	/	-11
O=C1CSc2ccc(C(=O)NCCc3ccc(Cl)cc3Cl)cc2N1	4	9	-4	4	/	-2
COc1cc(OC)c(C(=O)C=Cc2ccc(OC)c(OC)c2)c(OC)c1	/	/	0	1	/	73*
Cc1cc2oc(C(=O)N(Cc3ccccc3)c3ccccn3)cc(=O)c2cc1Cl	-4	7	-2	2	1	57*
CCN(Cc1ccccc1)C(=O)CCCOc1ccccc1	?	11	3	-1	3	-4
O=C1C2CC=C(Cl)CC2C(=O)N1CC1Cc2ccccc2CO1 (centres undefined)	6	-23	0	-2	-26*	-1
COc1cccc(=O)c2c(C)n(-c3ccc(C(=O)O)cc3)c(C)c12	-27	5	2	0	-11	2
COc1ccc(C(=O)OCC(=O)NCC2CCCCC2)cc1F	/	/	1	-1	/	0
COc1ccc(-n2c(C)c([N+](=O)[O-])c3ccc(O)c(CN4CCCCC4)c32)cc1	-1	11	2	-2	-2	63*
COc1ccc(OC)c(C2=C/C(=C/c3ccccn3)C(=O)O2)c1	13	-64	0	4	-42*	-2
Cc1ccc(S(=O)(=O)N2CCN(C(=O)COC(=O)c3ccccc3OC(F)F)CC2)c(C)c1	/	/	-4	7	/	6
O=c1[nH]cnc2c1c(-c1ccccc1)cn2-c1ccccc1	62*	-7	2	1	-2	11
COC1=C(C)C(=O)C2=C(C1=O)C1C3CC4=C(C(=O)C(OC)=C(C)C4=O)C(CNC(=O)C(C)=O)N3C(C#N)C(C2)N1C (centres undefined)	/	/	3	3	/	74*
NS(=O)(=O)c1ccc(N2N=C(c3ccccc3)CC2c2ccccc2Br)cc1 (centres undefined)	/	/	1	-5	/	-1
COc1c(Cl)ccc(Cl)c1C(=O)NC(=S)N1CCOCC1	4	-2	-1	6	-1	2
COc1ccc(Cn2c(N)c(C#N)c3nc4ccccc4nc32)cc1OC	23	6	-1	-1	-10	0
Cc1cc(C)c(S(=O)(=O)/N=C2/C=C(SCC(=O)O)C(=O)c3ccccc32)cc1C	/	/	-2	-4	/	79*
COc1ccccc1C1NC(=O)NC(C)=C1C(=O)OC1CCCCC1 (centres undefined)	8	-14	-3	15*	0	1
CSc1cccc(CN2CCC(n3nccc3NC(=O)C3CC3)CC2)c1	-3	-26	6	2	-4	-2
CC(C)OC(=O)c1c2c(n3ccccc13)C(=O)c1ccccc1C2=O	12	-19	-3	2	-31*	36
SMILES	JMJD2C inh	VLA-4 inh	V-ATPase pHluor	m5-HT2A agonist	MEX-5 binding	Granule exo inh
O=c1oc2c3c4c(cc2s1)CCCN4CCC3	4	-12	-2	-2	-32*	0
O=C(COC(=O)/C=C/c1ccccc1Cl)NC(=O)NCc1ccccc1	1	4	3	3	/	4
O=C(O)c1ccccc1NS(=O)(=O)c1ccc2ccccc2c1	-2	8	-2	1	-1	-2
CN(C)c1ccc(-c2nnc(-c3ccc(S(=O)(=O)C(F)F)cc3)o2)cc1	-5	-8	-8	-1	-34*	-1
COc1ccccc1N(C)S(=O)(=O)c1ccc(C(=O)OCC(=O)Nc2ccc(C(N)=O)cc2)cc1	14	11	0	3	/	8
CS(=O)(=O)N1CCN(C(=O)Cc2ccccc2Cl)CC1	3	12	1	1	3	1
N#Cc1cccc(S(=O)(=O)N2CCN(c3ccnc4cc(Cl)ccc34)CC2)c1	-6	-9	4	-1	-4	11
CNC(=O)c1c(NC(=O)c2ccc(S(=O)(=O)N3CCCCC3C)cc2)sc2c1CCN(C)C2 (centres undefined)	-6	-2	2	0	-26*	4
Cc1nn(-c2ccccc2)c(C)c1CNC(=O)c1ccc(S(=O)(=O)NCc2ccco2)cc1	-2	6	20*	1	/	10
C#CCN(C[C@H]1[C@H](OC(=O)NCc2ccccc2)[C@H](OC(=O)NCc2ccccc2)C[C@H]2C(=O)N(c3ccccc3)C(=O)[C@@H]12)S(=O)(=O)c1ccc(C)cc1	/	/	-2	-1	/	1
CCCCc1c(-c2cccc(Cl)c2)ncn1CCc1ccccc1OC	/	/	/	-6	/	9
Cc1cccc(N2CCN(S(=O)(=O)c3ccc4c(c3)CCN4C(=O)CCC(=O)O)CC2)c1C	/	7	-1	18*	/	1
c1cc2c3c(cccc3c1)NC1(CCCC1)N2	/	/	8	2	/	1
O=C(COC(=O)CNC(=O)c1ccc(Cl)cc1)Nc1ccc(Cl)cn1	5	-7	13*	-3	/	-7
COc1cc(C)ccc1OCc1cc(C(=O)N2CCN(C3CCCCC3)CC2)no1	16	-8	-2	-2	2	-2
COc1ccc(C(=O)NCC(C)(C)N2CCOCC2)cc1S(=O)(=O)NCc1ccc(Cl)cc1	/	/	21*	-2	/	1
CN1C[C@@H]2[C@@H]3C(=O)N(Cc4ccccc4)C(=O)[C@@H]3[C@](Cc3ccccc3)(C1=O)N2C(=O)c1ccc(C(C)(C)C)cc1	/	/	1	0	/	-2
C=C1C(C(=O)N2CCN(C)CC2)C1C(=O)N1CCN(C)CC1 (centres undefined)	7	14	13*	-3	0	2
Cc1ccc(NC(=O)Nc2cc(Cl)ccc2C2COC(=O)C2=N)cc1 (centres undefined)	-3	55*	-1	-2	-2	-1
CCN(C(=S)Nc1cc(S(=O)(=O)N2CCOCC2)ccc1Cl)c1cccc2ccccc12	8	5	-1	-4	-2	61*
